Screening results: PubChem BioAssay, several laboratories
PTPN22 act = LYP (human) phosphatase activation | Q9Y2R2 | recombinant LYP, DiFMUP fluorescence; 0 = plate median, 100 = signal doubled | activation, % at 2 µM | 0.11% of 96,000 active | AID 697;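 active = activation at 2 µM above a set limit, the mean plus 5 SD, cut at about 37% in these data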
MRP reversal = compounds reversing MRP-mediated drug resistance; H69AR cells + 2 uM doxorubicin, CellTiter-Glo, 72 h; differential viability (reversal), % at 10 µM; AID 602; 0.04% of 85,000 active;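 active = viability drop by adding the cancer drug above about 55%, with treated viability meeting a 40% cutoff, limit read from the data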;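 note: viability without doxorubicin minus viability with 2 µM doxorubicin for each compound; larger differential means the compound sensitizes cells more to doxorubicin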
MRP-1 activ = activators of MRP-1. H69AR cells + doxorubicin, viability rescue, CellTiter-Glo. viability increase, % at 10 µM. 0.61% of 140,000 active;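 active = viability gain under doxorubicin at or above a set limit, the compound median plus 3 SD, cut at about 4.7% in these data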;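 note: MRP-1 overexpressing cells given doxorubicin 25 µM after compound pretreatment; 18-22 h compound pretreatment then 72 h with doxorubicin before readout; 0% = doxorubicin-only wells and 100% = vehicle-treated cells without doxorubicin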
LYP inh 2 = LYP (human) phosphatase inhibition; Q9Y2R2; recombinant LYP catalytic domain, DiFMUP fluorescence; AID 640; inhibition, % at 2 µM; 0.21% of 96,000 active;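 active = inhibition at 2 µM at or above a set limit, the screen mean plus 3 SD, cut at about 24% in these data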;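 note: 0% = DMSO with enzyme and 100% = enzyme fully blocked by orthovanadate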
FAK blocker = blocks human focal adhesion kinase activity | AID 727 | biochemical FAK kinase activity assay | inhibition, %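 (tested at 7 µM)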 | Q05397 | 0.84% of 97,000 active;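 note: 0% = DMSO and 100% = reference compound high control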
PLAP activator = human PLAP activation; purified PLAP enzyme, luminescent substrate read-out; stronger effect = higher value; activation fold at 20 µM; 1.2% of 96,000 active; in the data active = activation fold above about 2
FAK inh confirm = confirmation of human focal adhesion kinase (FAK) inhibitors. shares compounds with FAK blocker. FAK kinase biochemical inhibition assay. inhibition, % at 7 µM. 28% of 750 active
Active calls of the source: *; nt = no result shown. This is a sample that favours compounds with a hit; in the whole collection about 2.2% have one here. Cut-off read from the data, not from the text of the source, unless noted: active = inhibition above about 19%; inactive = the rest.

SMILES	PTPN22 act	MRP reversal	MRP-1 activ	LYP inh 2	FAK blocker	PLAP activator	FAK inh confirm
CCN(CC)S(=O)(=O)c1ccc(/C=C/C(=O)Nc2cccc(F)c2)cc1	nt	nt	-1.7	nt	nt	nt	nt
CCCCCCCNC(=O)C1CC(=O)N(C)C(=Nc2ccc(OC)cc2)S1 (stereo not given)	nt	nt	-1.0	nt	nt	nt	nt
Cc1ccc(-c2onc3ccc(C=O)cc23)cc1	-5.0	-52.7	-4.1	6.1	22.4*	1.1	29.6*
CCN(CC)c1ncnc2ccc(Br)cc12	-10.3	17.6	-3.6	11.9	45.4*	1.2	17.6
O=C(Cn1c(=O)oc2cc(S(=O)(=O)N3CCCC3)ccc21)Nc1cccc(C(F)(F)F)c1	-15.0	-12.0	-2.1	14.5	25.6*	1.3	9.3
Cc1c(C(=O)OCC2CCCO2)[nH]c2c1C(=O)CC(c1ccco1)C2 (stereo not given)	-15.4	-35.0	-1.1	13.6	26.1*	1.2	4.4
